# Reference: article PMC4552634, “A New Set of Chemical Starting Points with Plasmodium falciparum Transmission-Blocking Potential for Antimalarial Drug Discovery” (PLoS ONE, 2015)
# Read-outs that look alike come from different tables or passages of the source. Hit rate of the full screen: of about 13,000 compounds, about 3,200 (25%) showed an effect of 50% or more. The list shows a part of the results.
# System: P. falciparum stage V gametocytes
# Parameters: BacTiter-Glo ATP luminescence viability of purified stage V gametocytes in 384-well plates, per cent inhibition versus DMSO
# Conditions: 48 h, 5 µM, inhibitor
SMILES,% Inhibition,% Inhibition (% Inhibition)
O=C1COc2ccccc2N1C/C=C(\CN1CCC(c2ccccc2)CC1)c1cc(Cl)cc(Cl)c1 [TCMDC-134528],-40.54%,
COC(=O)c1ccc(C[C@@H](C)NC[C@H](O)c2cccc(C(F)(F)F)c2)cc1 [TCMDC-131458],,35.35%
Nc1ncc(-c2cccc(OCc3ccccc3)c2)cc1-c1nnc2ccc(Cl)nn12 [TCMDC-134853],-7.115%,
CCCCCC(=O)N1CCOC(CCN2CCc3c(c4ccccc4n3C)C2)(c2ccc(Cl)c(Cl)c2)C1 (stereo not drawn) [TCMDC-135564],-20.19%,
COc1cccc(C(=O)OC2=C3CCC(=O)C3(C)CCC2=O)c1 (stereo not drawn) [TCMDC-131633],39.81%,
Nc1nc(N)c2cc3ccc(OCc4ccccc4)cc3nc2n1 [TCMDC-137967],109.1%,
C=C[C@H]1CN2CC[C@@H]1C[C@H]2[C@H](O)c1cc(-c2ccc(F)cc2)nc2ccc(OC)cc12 [TCMDC-141374],31.93%,
O=C(NCCN1CCCC1)N1CCCN(c2ncnc3cc(-c4ccc(Cl)cc4)sc23)CC1 [TCMDC-134394],-0.6581%,
COc1ccc(-c2nnc(Sc3ccc(C#N)c([N+](=O)[O-])c3)n2CCC(C)C)cc1 [TCMDC-135601],7.84%,
CS(=O)(=O)c1ccccc1CNC(=O)c1ccc(-c2ccc(-c3nc4cc(C(F)(F)F)ccc4[nH]3)s2)cc1 [TCMDC-132507],9.09%,
CCOc1ccnc(=O)[nH]1 [TCMDC-124258],20.67%,
COc1ccc2cc(-c3nc(-c4c(Cl)cccc4Cl)[nH]c3-c3ccnc(NCCCN4CCCCC4C)c3)ccc2c1 (stereo not drawn) [TCMDC-141247],95.77%,
Cc1ccc(-n2cc(CNCCc3ncc(C)[nH]3)c(-c3ccc(F)cc3)n2)cc1 [TCMDC-124685],44.13%,
Cc1cccc2[nH]c(-c3cccc(-c4cccc(CNC(C)C)c4)c3)nc12 [TCMDC-132738],-9.933%,
CN1CCN(c2ccc(CNc3ccc4ncc(-c5ccc(OC(F)(F)F)cc5)n4n3)cc2)CC1 [TCMDC-136689],-0.7792%,
COc1ccc2nccc([C@@H](O)CN3CCC(NCCOc4ccccc4C(F)(F)F)CC3)c2c1 [TCMDC-140713],37.87%,
Cc1ccc(S(=O)(=O)N(C)c2ccccc2C(=O)Nc2ccccc2Oc2ccccc2)cc1 [TCMDC-125068],52.2%,
COC(=O)c1ccc(C[C@@H](C)NC[C@H](O)c2cccc(C(F)(F)F)c2)cc1 [TCMDC-131475],,15.4%
O=C(Nc1ccccc1Cc1ccccc1)c1ccccc1C(F)(F)F [TCMDC-123550],54.56%,
Cc1cnc(C(=O)Nc2cccc(-c3cccc(-c4nc5ccc(F)cc5[nH]4)c3)c2)cn1 [TCMDC-137027],68.21%,
CC(C)[C@H](NCC(=O)c1ccccc1)C(=O)O [TCMDC-131333],52.78%,
O=C(Nc1cccc(-c2nn3ccccc3c2-c2ccnc(Nc3cccc(F)c3)n2)c1)c1c(F)ccc(F)c1F [TCMDC-135844],-56.6%,

SMILES,% Inhibition,% Inhibition (% Inhibition)
Cc1ccc(-c2ccc(NC(=O)N3CCc4cc(Br)c(N5CCN(C)CC5)cc43)cc2)cn1 [TCMDC-139294],-24.43%,
N#Cc1ccc(CN2CCC(Oc3ccc(NC(=O)c4ccsc4)cc3Cl)C2)cc1 (stereo not drawn) [TCMDC-133961],27.45%,
Cc1c(Cn2nc(Cl)c(N3CCNCC3)cc2=O)cccc1NC(=O)Nc1ccc(-c2ccccc2)cc1 [TCMDC-141699],65.88%,
N#Cc1cccc(-c2cnc(N)c(-c3nc4ccc(S(N)(=O)=O)cc4[nH]3)c2)c1 [TCMDC-138816],7.84%,
CCN(CC)CCNC(=O)c1ccc(Nc2ncc([N+](=O)[O-])c(Nc3ccccc3OC)n2)cc1 [TCMDC-138727],73.19%,
FC(F)(F)c1ccc2[nH]c(-c3cccc(-c4cccc(CNCc5cnn(-c6ccccc6)n5)c4)c3)nc2c1.O=C(O)C(F)(F)F [TCMDC-132966],-44.07%,
CN1CCN(Cc2ccc(-c3ccc4c(Nc5ccc(Cl)cc5F)ccnc4c3)o2)CC1 [TCMDC-138395],-22.3%,
O=C(Nc1cc(Cl)cc(Cl)c1)Nc1ccnc2ccccc12 [TCMDC-139375],74.86%,
Cc1cccc(CNc2nc(C)cc(N[C@@H](Cc3ccccc3)C(=O)NCc3cccc(F)c3)n2)c1 [TCMDC-134887],21.53%,
CC1CCCC(NCc2c(O)ccc3ccccc23)C1 (stereo not drawn) [TCMDC-137601],28.2%,
CN(c1ccc2c(c1)nc(NC(=O)C1(c3cc(F)ccc3F)CC1)n2C)c1ccnc(Nc2cccc(CS(C)(=O)=O)c2)n1 [TCMDC-141964],-60.83%,
Cn1cnc2c(Nc3ccncc3)nc(-c3ccc4ccccc4c3)nc21 [TCMDC-141131],-3.392%,
O=S(=O)(NCCN1CCCC1)c1cccc(-c2cccc(CNCc3ccsc3)c2)c1 [TCMDC-132277],89.41%,
O=C(NC1CC1)c1cnc(N2CCN(Cc3ccc(Cl)cc3)CC2)c(Cl)c1 [TCMDC-134601],8.945%,
Cc1noc(-c2ccc3c(c2)CCN(CCC2CCC(NC(=O)c4cc5ccccc5[nH]4)CC2)CC3)n1 (stereo not drawn) [TCMDC-139876],-74.07%,
CC(=NNC(=S)Nc1ccccc1Cl)c1ccccn1 [TCMDC-124278],2.359%,
COc1ccc(NC(=O)Nc2ccc(-c3ccc(-c4nc5ccccc5[nH]4)cc3)cc2)cc1 [TCMDC-133248],-24.62%,
CCOc1ccc(-c2nc(NC(=O)CS(=O)(=O)c3ccccc3)sc2C)cc1 [TCMDC-123524],43.85%,
O=C(NC1CCN(Cc2ccccc2O)C1)c1ccc(-c2ccccc2)cc1 (stereo not drawn) [TCMDC-141747],74.99%,
CC(C)(C)C(=O)Oc1ccc(CC2NCCc3cc(OC(=O)C(C)(C)C)c(OC(=O)C(C)(C)C)cc32)cc1OC(=O)C(C)(C)C (stereo not drawn) [TCMDC-131452],-22.51%,
CC(=O)N(Cc1nc(-c2cc(Cl)c(Cl)s2)cs1)c1c(C)cccc1C [TCMDC-135640],-42.77%,
CCNc1cc(C)nc(Nc2ccc(NC(=O)c3cccs3)cc2)n1 [TCMDC-124981],-23.08%,

SMILES,% Inhibition,% Inhibition (% Inhibition)
CN(C)c1ccc(-c2ccc(C(=O)NC3CCN(Cc4ccccc4F)CC3)s2)cc1 [TCMDC-134368],-72.91%,
O=C(Nc1cccc(-c2cccc(-c3nc4ccc(C(F)(F)F)cc4[nH]3)c2)c1)c1ccc(=O)[nH]n1 [TCMDC-137031],-1.351%,
COc1cccc2cc(C(=O)N[C@@H](CC(C)C)C(=O)N[C@H](/C=N/N(C)C(=O)OC(C)(C)C)CC(=O)OC(C)(C)C)oc12 [TCMDC-136092],4.382%,
O=C(NC1CCN(Cc2ccccc2)CC1)c1cccc(Nc2nc(-c3ccccc3)cs2)c1 [TCMDC-136774],0.9462%,
COc1ccc(CC(=O)NC(CCCN2CCC(c3ccccc3)CC2)c2ccc(Cl)c(Cl)c2)cc1OC (stereo not drawn) [TCMDC-141901],-2.836%,
COc1ccc(CCN2CCC(CN(C)Cc3cnn(-c4ccccc4)c3)CC2)cc1 [TCMDC-124632],-8.037%,
CCCN(Cc1nnc(-c2cccs2)o1)C(=O)C1COc2ccccc2O1 (stereo not drawn) [TCMDC-125333],18.28%,
COc1cc(CN2CCC(C(=O)Nc3ccc(-c4cccc(C)c4)cc3)CC2)ccc1O [TCMDC-124633],46.38%,
COc1ccccc1NC(=O)Nc1ccc(-c2ccc(-c3nc4cccc(C)c4[nH]3)s2)cc1 [TCMDC-133201],-21.27%,
CCn1cnc2c(N3CCCCS3(=O)=O)cc(C(=O)N[C@@H](Cc3ccccc3)[C@H](O)CNC3CCOCC3)cc21 [TCMDC-135662],16.67%,
CC(C)COc1ccc(Cl)cc1Cc1nc(-c2nc3ccc(CN4CCCC4)cc3[nH]2)co1 [TCMDC-136810],-7.137%,
NS(=O)(=O)CCc1cccc(Nc2nccc(-c3c(-c4cccc(NC(=O)c5c(F)cccc5F)c4)nn4ccccc34)n2)c1 [TCMDC-135791],-73.1%,
Cc1cccc2nc(-c3ccc(-c4ccc(CN5CCC(N)C5)cc4)s3)[nH]c12.O=C(O)C(F)(F)F (stereo not drawn) [TCMDC-133862],94.82%,
COC(=O)Cc1ccc(N)c2ccccc12 [TCMDC-139173],-43.46%,
CC(Cc1ccc(C(=O)N2CCN(C(=O)c3ccc(CC(C)NCCc4cccc(Cl)c4)cc3)CC2)cc1)NCCc1cccc(Cl)c1 (stereo not drawn) [TCMDC-139613],105.5%,
COc1ccc2nccc([C@@H](O)CN3CCC(NCc4cc5cc(OC(F)(F)F)ccc5[nH]4)CC3)c2c1 [TCMDC-140692],96.42%,
O=S(=O)(NCCN1CCCC1)c1ccc(-c2ccc(CNCc3ccccc3)cc2)cc1 [TCMDC-132228],101.6%,
CCCOc1cc(OCCC)cc(-c2ccc(C(=O)Nc3ccc4ccc(C)nc4c3)c(=O)[nH]2)c1 [TCMDC-141499],82.34%,
Cc1cccn2c(=O)c3cc(C(=O)NC(C)c4ccccc4)c(=N)n(CCc4ccccc4)c3nc12 (stereo not drawn) [TCMDC-124469],-59.42%,
COC(=O)c1ccc(CC(C)NCC(O)c2cccc(C(F)(F)F)c2)cc1 (stereo not drawn) [TCMDC-131438],,6.787%
O=C(Nc1ccc(-c2ccc(-c3nc4ccccc4[nH]3)cc2)cc1)Nc1ccc(Cl)c(Cl)c1 [TCMDC-133279],-60.39%,
O=C(Nc1cccc(CN2CCCN(Cc3ccsc3)CC2)c1)c1ccc(Cl)c(Cl)c1 [TCMDC-134581],-57.04%,
